# Data as given in PubChem BioAssay (Tox21).
# Values joined by “and” are separate entries in the source; they are usually repeats but may differ in a detail not shown here. Equal entries are not always repeated. Results filed as inconclusive are left out. Where a call stands in place of a potency, no number is given. A structure can be active in one record and inactive in another. Active and inactive are the calls of the source. Unless noted, the call rests on the fitted dose curve.
# How the values were obtained:
# [1] = qHTS assay to identify small molecule antagonists of the vitamin D receptor (VDR) signaling pathway - cell viability counter screen (AID 743225; active means well fitted curve in the direction sought with a large enough effect in the repeat runs; an effect the other way counts as inactive or inconclusive; further: nearly all actives have a fitted effect of over 50% in size)
# How it was run: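 In this counter screen, VDR-bla HEK 293T cells receive test compound plus 3 nM final calcitriol for 16 h at 37C. Room-temperature steps of 2 h with the beta-lactamase substrate, then 30 min with CellTiter-Glo, precede the luminescence read.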
# [2] = qHTS assay to identify small molecule agonists of the NFkB signaling pathway - cell viability counter screen (AID 1159515); further: series mostly up to about 61 µM; nearly all actives have a fitted effect of over 55% in size
# How it was run: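 Counter screen run alongside the NFkB-bla agonist assay: ME-180 reporter cells exposed to compounds for 5 hr, then lysed with CellTiter-Glo in the same wells. Luminescence, read after 30 min, reflects viable cells.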
# [3] = qHTS assay to identify small molecule agonists of the endoplasmic reticulum stress response signaling pathway (AID 1159516; active means well fitted activation curve with a large enough effect in the signal ratio in the repeat runs, not every such curve was filed as active; the % refers to the signal ratio; further: potency means the concentration at half of the fitted maximal effect)
# How it was run: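 For this screen, HeLa cells stably carrying beta-lactamase under the ER stress response element received test compounds, positive controls or DMSO for 5 hr at 37 C; B/G FRET substrate was then added and dual-wavelength emission recorded.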
# [4] = qHTS assay to identify small molecule agonists of the endoplasmic reticulum stress response signaling pathway - cell viability counter screen (AID 1159517); further: series mostly up to about 61 µM; nearly all actives have a fitted effect of over 50% in size
# How it was run: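 In parallel with the ESRE reporter read, cytotoxicity was scored by CellTiter-Glo luminescence (30 min, room temperature) on HeLa ESRE-bla cells dosed for 5 hr.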
# [5] = qHTS assay to identify small molecule antagonists of the retinoid-related orphan receptor gamma (ROR-gamma) signaling pathway - cell viability counter screen (AID 1159520; active means well fitted curve in the direction sought with a large enough effect in the repeat runs; an effect the other way counts as inactive or inconclusive; further: nearly all actives have a fitted effect of over 50% in size)
# How it was run: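 Tet-on ROR gamma CHO cells were given compounds for 2 hr, then doxycycline hyclate at 1 uM final, and incubated 16 hr at 37 C. Viability was measured as ATP content by CellTiter-Glo luminescence.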
# [6] = biological target: Nuclear receptor ROR-gamma (Homo sapiens) (UniProt P51449); experiment: qHTS assay to identify small molecule antagonists of the retinoid-related orphan receptor gamma (ROR-gamma) signaling pathway (AID 1159521; active means well fitted curve in the direction sought with a large enough effect in the repeat runs; an effect the other way counts as inactive or inconclusive; further: nearly all actives have a fitted effect of over 50% in size; further: potency means the concentration at half of the fitted maximal effect)
# How it was run: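 Screening format: cell-based luciferase reporter in CHO cells with doxycycline-inducible RORγ. Compound pre-exposure lasts 2 h, doxycycline is 1 uM final, induction runs 16 h at 37 C, and ONE-Glo luminescence is read.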
# [7] = qHTS assay to identify small molecule agonists of the AP-1 signaling pathway - cell viability counter screen (AID 1159525); further: nearly all actives have a fitted effect of over 55% in size
# How it was run: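 Same-well cytotoxicity counter screen of the Tox21 10K library in ME-180 cells. The readout is ATP-dependent luminescence after 5 h compound treatment. Data are normalised to DMSO and tetra n-octyl ammonium bromide controls.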
# [8] = qHTS assay to identify small molecule agonists of the AP-1 signaling pathway (AID 1159526)
# [9] = biological target: Retinoic acid receptor RXR-alpha (Homo sapiens) (UniProt P19793); experiment: qHTS assay to identify small molecule agonists of the RXR signaling pathway (AID 1159527); further: nearly all actives have a fitted effect of over 35% in size; further: potency means the concentration at half of the fitted maximal effect
# Chain of Retinoic acid receptor RXR-alpha (Homo sapiens) (P19793 whole entry, looked up): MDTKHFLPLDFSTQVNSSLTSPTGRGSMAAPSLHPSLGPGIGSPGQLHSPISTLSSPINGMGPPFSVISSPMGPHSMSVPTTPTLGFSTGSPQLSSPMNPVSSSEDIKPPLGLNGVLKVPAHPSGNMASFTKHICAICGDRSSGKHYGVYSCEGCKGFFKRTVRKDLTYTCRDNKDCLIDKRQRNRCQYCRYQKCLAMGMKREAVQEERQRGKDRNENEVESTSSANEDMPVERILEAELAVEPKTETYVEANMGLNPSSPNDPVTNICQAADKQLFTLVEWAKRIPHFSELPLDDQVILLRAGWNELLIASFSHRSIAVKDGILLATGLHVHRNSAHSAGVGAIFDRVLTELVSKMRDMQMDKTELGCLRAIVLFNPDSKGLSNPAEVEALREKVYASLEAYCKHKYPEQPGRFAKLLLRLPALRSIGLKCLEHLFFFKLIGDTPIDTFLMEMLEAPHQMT
# How it was run: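 Fluorescence ratio readout (460 vs 530 nm) from GeneBLAzer RXR-alpha HEK 293T cells after 16 hr compound treatment; cells seeded 5 hr beforehand in low-serum, charcoal-stripped medium.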
# [10] = qHTS assay to identify small molecule agonists of the RXR signaling pathway - cell viability counter screen (AID 1159529; active means well fitted curve in the direction sought with a large enough effect in the repeat runs; an effect the other way counts as inactive or inconclusive)
# How it was run: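 Viability read-out for the RXR-alpha agonist qHTS: luminescent CellTiter-Glo signal after 30 min at RT. HEK 293T bla reporter cells, 2% charcoal-stripped FBS, 16 hr compound incubation; tetraoctyl ammonium bromide as cytotoxic control.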
SMILES,Potency [1],Potency [2],Potency [3],Potency [4],Potency [5],Potency [6],Potency [7],Potency [8],Potency [9],Potency [10]
COc1cc(CC#N)cc(OC)c1OC,inactive,inactive,inactive,inactive,inactive,inactive,inactive,inactive,inactive,inactive
CC(C)CCON=O,inactive,inactive,inactive,inactive,inactive,inactive,inactive,inactive,inactive,inactive
C=CC(C)(CCC=C(C)C)OC(=O)c1ccccc1N (stereo not given),inactive,inactive,inactive,inactive,inactive,inactive,inactive,inactive,inactive,inactive
Nc1ccccc1C(=O)OCC(O)CO (stereo not given),inactive,inactive,inactive,inactive,inactive,inactive,inactive,inactive,inactive,inactive
C[C@H]1O[C@H](OC2[C@@H](O)[C@@H](O)C(O)[C@H](O)[C@H]2O)[C@@H](N)C[C@@H]1N=C(N)C(=O)O (stereo not given in full),inactive,inactive,inactive,inactive,inactive,inactive,inactive,inactive,inactive,inactive
CCSCc1ccccc1OC(=O)NC,inactive,inactive,inactive,inactive,inactive,inactive,inactive,inactive,inactive,inactive
CCCCCBr,inactive,inactive,inactive,inactive,inactive,inactive,inactive,inactive,inactive,inactive
Cc1ccccc1,inactive,inactive,inactive,inactive,inactive,inactive,inactive,inactive,inactive,inactive
CC(Cl)C(=O)O (stereo not given),–,inactive,inactive,inactive,inactive,inactive,inactive,inactive,inactive,inactive
OCC1CO1 (stereo not given),inactive,inactive,inactive,inactive,inactive,inactive,inactive,inactive,inactive,inactive
CCOP(=O)(SC(C)CC)N1CCSC1=O (stereo not given),inactive,inactive,inactive,inactive,inactive,inactive,inactive,inactive,11 µM (active),inactive
Clc1ccc(Cl)c(Cl)c1,inactive,inactive,inactive,inactive,inactive,inactive,inactive,inactive,inactive and 12.3 µM (active),inactive
O=S(=O)(Cl)Cl,inactive,inactive,inactive,inactive,inactive,inactive,inactive,inactive,inactive,inactive
C=CCN1C[C@H](C)N([C@H](c2ccc(C(=O)N(CC)CC)cc2)c2cccc(OC)c2)C[C@H]1C,inactive,inactive,inactive,inactive,inactive,inactive,inactive,inactive,inactive,inactive
O=C1CC[C@@]2(O)[C@H]3Cc4ccc(O)c5c4[C@@]2(CCN3CC2CC2)[C@H]1O5,–,inactive,inactive,inactive,inactive,inactive,inactive,inactive,inactive,inactive
C[C@H]1[C@@H]2Cc3ccc(O)cc3[C@@]1(C)CCN2C,inactive,inactive,inactive,inactive,inactive,inactive,inactive,inactive,inactive,inactive
CC(Oc1cc(Cl)c(Cl)cc1Cl)C(=O)O (stereo not given),inactive,inactive,inactive,inactive,inactive,inactive,inactive,inactive,inactive,inactive
Cc1cccc(C)c1NC1=NCCCS1,inactive,inactive,inactive,inactive,inactive,inactive,inactive,inactive,inactive,inactive
CC(C)(C#N)C(C)(C)C#N,inactive,inactive,inactive,inactive,inactive,inactive,inactive,inactive,inactive,inactive
Cc1nc(N(C)C)nc(OC(=O)N(C)C)c1C,inactive,inactive,inactive,inactive,inactive,inactive,inactive,inactive,inactive,inactive
Clc1ccccc1,inactive,inactive,inactive,inactive,inactive,inactive,inactive,inactive,inactive,inactive
CCCCCCCCCCCCCCCl,inactive,inactive,inactive,inactive,inactive,inactive,inactive,inactive,inactive,inactive
OCCCl,inactive,inactive,inactive,inactive,inactive,inactive,inactive,inactive,19.5 µM (active),inactive
C=CCOC(=O)C(C)(C)OC(=O)c1cc(-n2c(=O)cc(C(F)(F)F)n(C)c2=O)ccc1Cl,inactive,inactive,inactive,inactive,inactive,inactive,inactive,inactive,inactive,inactive
C#C[C@]1(O)CC[C@H]2[C@@H]3CCC4=CC(=O)CCC4=C3C=C[C@@]21CC,inactive,inactive,inactive,inactive,inactive,9.44 µM (active),inactive,inactive,inactive,inactive

SMILES,Potency [1],Potency [2],Potency [3],Potency [4],Potency [5],Potency [6],Potency [7],Potency [8],Potency [9],Potency [10]
CN1CC[C@]23c4c5ccc(O)c4O[C@H]2[C@@H](O)C=C[C@H]3[C@H]1C5,inactive,inactive,inactive,inactive,inactive,inactive,inactive,inactive,inactive,inactive
CCCC1CCCCN1 (stereo not given),inactive,inactive,inactive,inactive,inactive,inactive,inactive,inactive,inactive,inactive
C1CCNCC1,inactive,inactive,inactive,inactive,inactive,inactive,inactive,inactive,inactive,inactive
CC[N+]1(C)CCCC(OC(=O)C(O)(c2ccccc2)c2ccccc2)C1 (stereo not given),inactive,inactive,inactive,inactive,inactive,inactive,inactive,inactive,inactive,inactive
C[N+](C)(C)CCOC(=O)C(O)(c1ccccc1)c1ccccc1,inactive,inactive,inactive,inactive,inactive,inactive,inactive,inactive,inactive,inactive
O=C(Cc1ccccc1)c1ccccc1,–,inactive,inactive,inactive,inactive,inactive,inactive,inactive,inactive,inactive
Cc1nnc(-c2ccccc2)c(=O)n1N,inactive,inactive,inactive,inactive,inactive,inactive,inactive,inactive,inactive,inactive
CN1C(=O)CN=C(c2ccccc2)c2cc([N+](=O)[O-])ccc21,inactive,inactive,inactive,inactive,inactive,inactive,inactive,inactive,inactive,inactive
CCCCCCCCCCCCN(C)C,inactive,inactive,inactive,inactive,inactive,inactive,inactive,inactive,inactive,inactive
O=C(Cl)OCCOCCOC(=O)Cl,–,inactive,inactive,inactive,inactive,inactive,inactive,inactive,2.19 µM (active),inactive
O=C(O)C(F)(F)C(F)(F)C(F)(F)C(F)(F)C(F)(F)C(F)(F)C(F)(F)C(F)(F)F,–,inactive,inactive,inactive,inactive,inactive,inactive,inactive,21.9 µM (active),–
Nc1cc(Cl)cc(C(=O)O)c1Cl,inactive,inactive,inactive,inactive,inactive,inactive,inactive,inactive,inactive,inactive
CC(C)(C)NCC(O)c1ccccc1Cl (stereo not given),inactive,inactive,inactive,inactive,inactive,inactive,inactive,inactive,inactive,inactive
NCCc1cc(O)c(O)cc1O,inactive,inactive,4.25 µM (active),inactive,inactive,inactive,inactive,inactive,inactive,inactive
CNC(=O)Oc1cccc(N=CN(C)C)c1,inactive,inactive,inactive,inactive,inactive,inactive,inactive,inactive,–,inactive
O=C([O-])c1ccccn1.O=C([O-])c1ccccn1.O=C([O-])c1ccccn1.[Cr+3],inactive,inactive,inactive,inactive,inactive,inactive,inactive,inactive,–,inactive
CCCCCCCCP(=O)(O)O,inactive,inactive,inactive,inactive,inactive,inactive,inactive,inactive,inactive,inactive
CCOP(=S)(OCC)SCSc1cc(Cl)ccc1Cl,inactive,inactive,inactive,inactive,inactive,inactive,inactive,inactive,–,inactive
CCOC(=O)c1cncn1C(C)c1ccccc1 (stereo not given),–,inactive,inactive,inactive,inactive,inactive,inactive,inactive,–,inactive
CC(=O)NNc1ccccc1,–,inactive,inactive,inactive,inactive,inactive,inactive,inactive,–,inactive
O=[N+]([O-])O[C@H]1CO[C@H]2[C@@H]1OC[C@H]2O[N+](=O)[O-],inactive,inactive,inactive,inactive,inactive,inactive,inactive,inactive,inactive,inactive
C1CS1,inactive,inactive,inactive,inactive,inactive,inactive,inactive,inactive,inactive,inactive
CCC(=O)O[C@@H]1C=C2CCC3C(CCC4(C)C3CC[C@@H]4OC(=O)CC)C2CC1 (stereo not given in full),inactive,inactive,inactive,inactive,inactive,inactive,inactive,inactive,inactive,–
CC(C)C1(C)N=C(c2ncccc2C(=O)O)NC1=O (stereo not given),inactive,inactive,inactive,inactive,inactive,inactive,inactive,inactive,–,inactive
